Sm TGR inh – qHTS Assay for the Inhibitors of Schistosoma Mansoni Peroxiredoxins; purified TGR, DTNB reduction, TNB absorbance 405 nm; 360,000 tested, 3% active; Potency, µM (titrated, usually from 114 µM), for inactives: at the top dose activity change, negative = inhibition, hits mostly inhibitors; Schistosoma mansoni thioredoxin glutathione reductase (TGR), Q962Y6; note: potency is the fitted concentration of half-maximal effect; nearly all actives have a fitted effect of over 60% in size
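TGR 20 nM + NADPH 100 uM (dispensed conc.), cpd preinc 15 min RT; start with NADPH (500 uM addition) then DTNB (15 mM addition). Kinetic TNB absorbance, 405 nm filter. Four-parameter Hill fit across titration.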
Pf growth 96h – Primary qHTS for delayed death inhibitors of the malarial parasite plastid, 96 hour incubation. P. falciparum luciferase reporter growth, 96 h. Potency, µM (titrated, usually from 28.7 µM), for the others: at the highest dose activity change, negative = inhibition, most hits filed as inhibitors. 320,000 tested, 6.9% active. AID 504834, 2011; note: potency is the fitted concentration of half-maximal effect
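Luminescence readout: decreased luciferase signal marks inhibited growth of reporter-expressing P. falciparum in infected red cells (2% hematocrit, 0.05% parasitemia final), exposed to compound two generations (96 h, 37 C, 5% CO2).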
Pf growth 48h – Primary qHTS for delayed death inhibitors of the malarial parasite plastid, 48 hour incubation | P. falciparum luciferase growth in erythrocytes, 48 h | Potency, µM (top dose mostly 28.7 µM), for inactives: top-dose activity change, negative = inhibition, most hits filed as inhibitors | 310,000 tested, 5.9% active | AID 504832, 2011; note: potency is the fitted concentration of half-maximal effect
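Cell-based growth assay: transgenic P. falciparum expressing firefly luciferase, cultured in red cells within RPMI 1640 containing 0.5% w/v Albumax, 24 mM bicarbonate and gentamycin. A drop in luciferase activity indicates inhibition.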
Giardia FBPA inh – qHTS Assay for Inhibitors of Fructose-1,6-bisphosphate Aldolase from Giardia Lamblia | A8B2U2 | purified Giardia FBPA | Potency, µM (doses to about 59.6 µM), for the others: at the top dose activity, negative = inhibition, actives largely listed as inhibitors | 290,000 tested, 0.71% active | AID 2451, 2010; note: potency is the fitted concentration of half-maximal effect; nearly all actives have a fitted effect of over 55% in size
Target sequence (A8B2U2 whole entry, looked up): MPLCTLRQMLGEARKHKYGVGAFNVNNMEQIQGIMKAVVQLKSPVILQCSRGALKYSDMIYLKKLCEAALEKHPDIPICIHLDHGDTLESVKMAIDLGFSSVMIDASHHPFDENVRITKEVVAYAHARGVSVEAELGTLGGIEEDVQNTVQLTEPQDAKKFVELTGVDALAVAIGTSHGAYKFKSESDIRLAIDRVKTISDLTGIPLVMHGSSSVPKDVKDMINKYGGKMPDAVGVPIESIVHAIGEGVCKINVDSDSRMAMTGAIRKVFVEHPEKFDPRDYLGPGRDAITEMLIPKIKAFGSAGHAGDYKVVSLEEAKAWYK
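40 nM FBPA preincubated 10 min at RT with compound (up to 57.5 uM final), then substrate plus GAPDH/TPI/NAD/arsenate coupling and diaphorase/resazurin added. Fluorescence read after 20 min at RT, 525/598 nm.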
HCMV inh – qHTS Assay for inhibitors of the human cytomegalovirus (HCMV); HFF cells, HCMV-luciferase reporter, 72 h; active compounds read low; activity change, negative = inhibition, % at 57.5 µM; 410,000 tested, 4.5% active; AID 1259415, 2018; in the data active = activity change below about -60%; inconclusive = no clear call, values can overlap the other calls; inactive = above about -39%
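Luciferase read-out from HCMV-luciferase-infected HFFs (MOI 1 PFU/cell) 72 h post infection at 37C; compounds added after 16 h cell attachment; activity normalized between buffer-only basal and Salinomycin (10uM) inhibitor controls.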
* marks the source's active call; other numbers are inactive results; ? = inconclusive; / = not tested or not shown; + = active, no number; ! = not active in a repeat; [ ] = remark or other dose. A selection: hits, their analogues and other compounds. The true share with any hit is near 14%. Unless noted, calls come from the whole dose curve; as a rule, active = well fitted curve in the direction sought with a large enough effect; inconclusive = small, poorly fitted or top-dose-only effect, or another doubt; inactive = no such curve, though single readings can be large; an effect the other way counts as inactive or inconclusive. % is set by controls: 0 for no effect and ±100 for the full control effect.

SMILES	Sm TGR inh	Pf growth 96h	Pf growth 48h	Giardia FBPA inh	HCMV inh
O=C(NCc1ccco1)c1ccc(Cn2c(=O)c3ccccc3n(Cc3ccc(Cl)cc3)c2=O)cc1	5%	-30%	12µM*	0%	-14
CCOc1ccccc1CNC(=O)C(CC)n1nc(C)c2c(C)n(-c3ccccc3)nc2c1=O (stereo not drawn)	6%	/	/	/	-39
O=C(N/N=C\C=C\c1ccc([N+](=O)[O-])o1)c1cccs1	10µM*	?	?	-18%	-65*
COc1ccc(OC)c(NC(=O)N2c3ccccc3Sc3ccccc32)c1	8%	/	/	/	3
Fc1ccc(NC(=S)NC2CC3CCC(C2)N3Cc2ccco2)cc1 (stereo not drawn)	/	-18%	-3%	1%	-11
O=C(Nc1ccccc1Cl)OC1CCCCC1	3%	50%	37%	9%	-10
Cc1c(CCOC(=O)c2cc([N+](=O)[O-])cc([N+](=O)[O-])c2)sc[n+]1CC(=O)c1ccc(Br)cc1	?	?	?	-14%	-33
COc1ccc(C(=O)O/N=C(\N)c2ccccn2)c(OC)c1	4%	-28%	-12%	0%	-75*
COc1cccc(CNC(=O)C(NS(=O)(=O)c2ccc3c(c2)CCN3C(C)=O)C(C)C)c1 (stereo not drawn)	0%	-11%	-10%	/	+!
CCC(C(=O)O)C1CCC(C)C(C(C)C(O)C(C)C(=O)C(CC)C2OC3(C=CC(O)[C@@]4(CC[C@](C)(C5CC[C@@](O)(CC)C(C)O5)O4)O3)C(C)CC2C)O1 (stereo partly drawn)	/	0.21µM*	0.43µM*	13%	/
Cc1cc(C)cc(NC(=O)N2CCC(CN3CCc4ccccc4C3)CC2)c1	-1%	/	/	/	-27
CC1=CC(C)(C)N(S(=O)(=O)c2ccc(C)cc2)c2ccccc21	1%	10µM*	/	0%	?
CCCC(=O)C1=C(O)C(C(=O)OC)C(C)(C)CC1=Nc1ccccc1 (stereo not drawn)	2%	-4%	4.1µM*	7%	7
CCOC(=O)c1ccc(N2C(=O)CC(N3CCCC(C)C3)C2=O)cc1 (stereo not drawn)	25µM*	31%	/	20%	7
CCOc1cccc(CNCCO)c1OCc1ccc(Cl)cc1	?	?	?	-1%	?
CCOC(=O)c1ccc(N2C(=O)CC(N3CCC(Nc4ccc(F)cc4)CC3)C2=O)cc1 (stereo not drawn)	56µM*	12%	/	-1%	20
COc1ccc(S(=O)(=O)N2CCCOC2CNC(=O)C(=O)NCCc2ccco2)cc1 (stereo not drawn)	-11%	?	-18%	4%	-19
CCc1ccc(N=C2N=C(N)c3ccccc32)cc1	-2%	78%	/	-4%	85
Cc1ccc(-n2nc3c(=O)n(C(C)C(=O)NCc4ccccc4C)nc(C)c3c2C)cc1 (stereo not drawn)	-2%	/	/	/	0
CC(C)N(C(=O)COC(=O)CCC(=O)c1cccs1)c1ccccc1	/	/	/	/	-16
Cc1ccc(-c2sc(C(=O)Nc3ccc(Br)cc3)cc2CC(=O)O)cc1	-5%	/	/	/	10
CCC(C(=O)NCCc1ccc(C)cc1)n1nc(C)c2c(C)n(-c3ccccc3)nc2c1=O (stereo not drawn)	9%	0%	?	14%	?
CCOc1ccc(CCNC(=O)c2cn(C)c3ccc(S(=O)(=O)N4CCOCC4)cc3c2=O)cc1OCC	1%	?	12µM*	/	3
Cc1cc(C)cc(NC(=O)c2cc(C)nc3ccccc23)c1	2%	12µM*	?	23%	45
O=C(CSc1nnc(-c2ccccc2F)n1C1CC1)NCc1ccco1	-9%	5%	-17%	/	-12
SMILES	Sm TGR inh	Pf growth 96h	Pf growth 48h	Giardia FBPA inh	HCMV inh
CN(c1ccccc1C(=O)Nc1cccc([N+](=O)[O-])c1)S(=O)(=O)c1ccccc1	10%	-12%	2%	2%	37
CN(C)S(=O)(=O)c1ccc(NC(=O)Cn2c(-c3ccccc3)noc2=O)cc1	-7%	4.7µM*	/	2%	-36
CSc1ccccc1C(=O)N(C)C(c1ccccc1)c1ccccc1	4%	10µM*	?	-4%	-20
COC(=O)[C@]12CCCCC=C1N(Cc1cccc3ccccc13)C(=O)[C@H](CC(=O)NCCc1ccccc1OC)C2	/	/	/	/	-12
COc1ccc(CN(C)C(=O)CCl)cc1	22µM*	10µM*	13µM*	-9%	0
CN1CCN(c2ncc3c(n2)CCN(Cc2cc(Br)cs2)C3)CC1	-14%	/	/	/	-13
COc1ccc(C(=O)O/N=C(\N)c2ccccc2Cl)cc1OC	-12%	5.2µM*	10%[0.00184 µM]	-2%	52
O=c1c2ccccc2sn1-c1ccc(F)cc1	-15%	?	10µM*	/	?
CN(C)c1ccc(P(=O)(OCc2ccccc2)C(O)c2ccccc2)cc1 (stereo not drawn)	2%	2.3µM*	10µM*	3%	2
COc1ccc(C(=O)Nc2cccc(-c3cc4ccccc4oc3=O)c2)cc1[N+](=O)[O-]	0%	31%	13µM*	2%	18
Cc1ccc(NC(=O)N2CCOCC2)cc1NC(=O)N1CCOCC1	/	/	/	/	-24
COc1ccc([C@@H]2[C@@H]3C(=O)N(C(C)(C)C)C(=O)[C@@H]3[C@]3(Cc4ccc(Cl)cc4)C(=O)N(c4cccc(Br)c4)C(=O)N23)cc1	-13%	?	?	-12%	-26
COc1cc(NC(=O)c2cc(-n3cnnc3)ccc2Cl)cc(OC)c1	-6%	13µM*	2%	-1%	-29
COc1ccc(C[C@H]2CN3C(=NC[C@H]3Cc3ccccc3)N2CCNC(=O)CCC2CCCCC2)cc1	-10%	4.7µM*	?	3%	?
CCCN(CCC)[C@H]1CCc2c(F)ccc(O)c2C1	/	/	/	-11%	/
CCCNC(=O)OC[C@H]1O[C@@H](CCO/N=C\[C@@H](NS(=O)(=O)c2ccc(C)cc2)[C@H](C)/C=C\CC(=O)OC)C=C[C@@H]1Oc1ccc(OC)cc1	/	/	/	1%[12.9 µM]	/
COc1ccc(S[C@]2(c3nc(C)no3)CC(=O)N(c3ccc(Cl)cc3)[C@@H]2c2ccc(OC)cc2)cc1	/	/	/	/	9
COc1ccc(Br)cc1CNC(=O)C1CCN(S(=O)(=O)N2CCC(C)CC2)CC1	-12%	12µM*	?	-2%	2
Cc1ccc(C(=O)NC2CCCCCCC2)cc1S(=O)(=O)N1CCOCC1	0%	9.3µM*	?	/	15
O=C(NN=C(c1ccccc1)c1ccccn1)c1ccccc1	/	/	/	/	-98*
COc1ccc(-c2nc3cnc(Nc4cccc(OC)c4)nc3n(Cc3cccs3)c2=O)cc1	/	/	/	3%	/
